Laboratory results reported in the supplement of paper PMC9262897, “Low-cost anti-mycobacterial drug discovery using engineered E. coli” (Nature Communications, 2022).
Counter-ions that a name gives are not always drawn. ± gives the standard deviation of the averaged measurements.

System: E. coli TESEC Mtb Alr
Assay: growth (OD600 after 10 h); higher = more growth (less inhibition)
Conditions: compound 0.1 mM
Procedure: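 TESEC Mtb Alr E. coli, or the Alr+ wild-type control, in 384-well plates with Prestwick library compounds at 0.1 mM and 1% DMSO, across arabinose induction levels of 1E3 to 1E7 nM. Growth is read as OD600 after 10 h at 37 °C in triplicate biological replicates.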

[1] = arabinose 1000 nM, raw OD600 reference: median of DMSO wells 0.294, cell-free background 0.041
[2] = arabinose 10000 nM, raw OD600 reference: median of DMSO wells 0.264, cell-free background 0.041
[3] = arabinose 100000 nM, raw OD600 reference: median of DMSO wells 0.201, cell-free background 0.041
[4] = arabinose 1000000 nM, raw OD600 reference: median of DMSO wells 0.193, cell-free background 0.041
[5] = arabinose 10000000 nM, raw OD600 reference: median of DMSO wells 0.146, cell-free background 0.041

Row | Structure (SMILES) | growth [1] | growth [2] | growth [3] | growth [4] | growth [5]
1 | Cc1cccc(CN2CCN(C(c3ccccc3)c3ccc(Cl)cc3)CC2)c1 (stereo not given) [Meclozine dihydrochloride] | 0.279 ± 0.011 | 0.302 ± 0.006 | 0.174 ± 0.023 | 0.129 ± 0.0042 | 0.185 ± 0.0054
2 | CC(C)OC(=O)C(C)(C)Oc1ccc(C(=O)c2ccc(Cl)cc2)cc1 [Fenofibrate] | 0.235 ± 0.015 | 0.245 ± 0.0051 | 0.143 ± 0.0063 | 0.0897 ± 0.0018 | 0.161 ± 0.0021
3 | CCN1CCC[C@H]1CNC(=O)c1c(O)c(Cl)cc(Cl)c1OC [Raclopride] | 0.16 ± 0.01 | 0.148 ± 0.017 | 0.14 ± 0.014 | 0.107 ± 0.0082 | 0.172 ± 0.0058
4 | Nc1ncnc2c1ncn2C1OC(COP(=O)(O)O)C(O)C1O (stereo not given) [Adenosine 5'-monophosphate monohydrate] | 0.32 ± 0.013 | 0.2658 ± 0.0011 | 0.237 ± 0.021 | 0.175 ± 0.0094 | 0.15 ± 0.0046
5 | Oc1ncnc2[nH]ncc12 [Allopurinol] | 0.283 ± 0.013 | 0.241 ± 0.0057 | 0.189 ± 0.019 | 0.172 ± 0.0073 | 0.141 ± 0.0016
6 | NC1CCN(c2nc3c(cc2F)c(=O)c(C(=O)O)cn3-c2ccc(F)cc2F)C1 (stereo not given) [Tosufloxacin hydrochloride] | 0.048 ± 0.0026 | 0.0491 ± 0.00026 | 0.0552 ± 0.0018 | 0.0452 ± 0.0008 | 0.0575 ± 0.0043
7 | O=C(O)c1cn(C2CC2)c2cc(N3CCNCC3)c(F)cc2c1=O [Ciprofloxacin hydrochloride monohydrate] | 0.0398 ± 0.0012 | 0.0399 ± 0.0009 | 0.0402 ± 0.0002 | 0.0391 ± 0.00026 | 0.0402 ± 0.00036
8 | CC(C)N1CCN(c2ccc(OCC3COC(Cn4cncn4)(c4ccc(Cl)cc4Cl)O3)cc2)CC1 (stereo not given) [Terconazole] | 0.266 ± 0.023 | 0.266 ± 0.0048 | 0.23 ± 0.022 | 0.205 ± 0.0063 | 0.15383 ± 0.00015
